From PubChem BioAssay (EPA / NIEHS) come the findings set out here.

Molecules are shown by their SMILES. Inconclusive results are not listed. Calls of active or inactive are those of the source. How the source made its calls: active means hit-call score of the fitted dose curve at least 0.9, where 1 is the maximum; inconclusive means response in the unintended direction; inactive means score below 0.9.

Sequence of Glyceraldehyde-3-phosphate dehydrogenase (Homo sapiens) (P04406 whole entry, looked up): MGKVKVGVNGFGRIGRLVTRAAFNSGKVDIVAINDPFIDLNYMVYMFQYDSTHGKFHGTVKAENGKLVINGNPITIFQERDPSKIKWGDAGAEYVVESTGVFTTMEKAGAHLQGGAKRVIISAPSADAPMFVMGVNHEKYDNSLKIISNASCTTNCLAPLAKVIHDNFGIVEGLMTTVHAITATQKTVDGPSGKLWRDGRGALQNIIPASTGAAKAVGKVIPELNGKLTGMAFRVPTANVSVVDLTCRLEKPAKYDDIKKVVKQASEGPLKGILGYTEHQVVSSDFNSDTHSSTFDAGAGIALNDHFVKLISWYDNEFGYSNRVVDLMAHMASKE

Read-out in this experiment: Glyceraldehyde-3-phosphate dehydrogenase (Homo sapiens) (UniProt P04406)
The experiment is described as follows: CLD_GAPDH_6hr: CellzDirect (CLD) Gene Expression Assay for Baseline Control (Glyceraldehyde 3-phosphate dehydrogenase) at 6 hours (AID 2283681). The protocol: CLD_6hr is a cell-based, multiplexed-readout assay that uses hepatocyte, a human liver primary cell, with measurements taken at 6 hours after chemical dosing in a 96-well plate.CLD_GAPDH_6hr is one of 16 assay component(s) measured or calculated from the CLD_6hr assay. It is designed to make measurements of mRNA induction, a form of inducible reporter, as detected with chemiluminescence signals by Quantitative Nuclease Protection Assay (qNPA) technology.Data from the assay component CLD_GAPDH_6hr was analyzed at the endpoint, CLD_GAPDH_6hr, in the positive analysis fitting direction relative to DMSO as the negative control and baseline of activity. Using a type of inducible reporter, gain-of-signal activity can be used to understand changes in the reporter gene as they relate to the gene GAPDH. Furthermore, this assay endpoint can be referred to as a secondary readout, because this assay has produced multiple assay endpoints where this one serves a background control function. To generalize the intended target to other relatable targets, this assay endpoint is annotated to the background measurement intended target family, where subfamily is baseline control.
Human hepatocyte cultures were treated daily for two consecutive days with fresh dosing solutions containing appropriate concentrations of the 320 ToxCast chemicals (chemical identities were blinded to CellzDirect and other ToxCast collaborators), vehicle control (0.2% DMSO), and positive control inducers as summarized in Table 1. Due to the large number of treatment groups and chemicals examined, the ToxCast chemicals were divided into two groups (spanning two independent cultures of hepatocytes from separate donor preparations (Hu778: ToxCast plates 1 and 2; Hu776: ToxCast plates 3 and 4). Each preparation of human hepatocyte cultures was treated with respective vehicle control, medium only control, set of six positive controls/reference chemicals for the five hepatic receptor pathways, and a subset of eight of the ToxCast chemicals (indoxacarb, pyrithiobac-sodium, norflurazon, cyhalofop-butyl, methomyl, thiram, acetochlor, and propiconazole). These replicate data, coupled with internal replicates designed within the blinded ToxCast chemical library, provided additional data to evaluate interindividual differences between hepatocyte preparations and their potential impact on chemical profiles.Cell morphology and integrity were evaluated using phase-contrast microscopy as an indicator of hepatocyte cell health (Tyson & Green, 1987). Cultures for each treatment group (i.e., media, vehicle [0.2% DMSO], positive control inducers [multiple concentrations], and the ToxCast chemicals [multiple concentrations]) were observed and cell morphology was assessed relative to vehicle control cultures at each harvest time point (0, 6, 24, or 48 h). […] Images were evaluated at the conclusion of the study to assess changes in cell integrity and account for the effects of chemical exposure on uncharacteristic changes in concentration-dependent gene expression profiles. The results from these determinations of apparent cytotoxicity were annotated (yes/no) alongside the corresponding qNPA data for reference.At the conclusion of each treatment period, hepatocyte cultures (96-well) were washed with 1 volume of HBSS, lysed by addition of 25 ul ArrayPlate lysis buffer (HTG, Tucson, AZ), and 70 ul/well of Denaturation Oil, denatured by incubation at 95C for 10 min, and frozen at approximately -70C until analysis by nuclease protection assay (qNPA) (Roberts et al., 2007). For qNPA analysis, cell lysates were thawed at 50C for approximately 30 min, qNPA probes were added, and samples were incubated at 95C for 10 min to begin the detection process by denaturing the target RNA, dissociating the duplexes and secondary structure hybridization. At the conclusion of the hybridization period, S1 nuclease reagent was added to each sample to digest all nonprotected nucleotides at 50C for 60-90 min. […]
Consider `Cc1cnc(C2=NC(C)(C(C)C)C(=O)N2)c(C(=O)O)c1` (stereo not given), for which the outcome was inactive.
With `CO/N=C(/C1=NOCCO1)c1ccccc1Oc1ncnc(Oc2ccccc2Cl)c1F` the entry was “inactive”; with `COC(=O)N(C(=O)N1CO[C@@]2(C(=O)OC)Cc3cc(Cl)ccc3C2=N1)c1ccc(OC(F)(F)F)cc1`, “inactive”.
Under `Cc1ccc(N=CN(C)C=Nc2ccc(C)cc2C)c(C)c1` stands “inactive”; under `CCOP(=O)(OCC)Oc1nc(Cl)c(Cl)cc1Cl`, “inactive”.
With `Clc1cccc(C(Cl)(Cl)Cl)n1` the entry was “inactive”.
For the compound `COP(=O)(OC)O/C(C)=C/C(=O)N(C)C`, the result was inactive.
On to `CCOc1cc(C(C)(C)C)ccc1C1COC(c2c(F)cccc2F)=N1` (stereo not given), for which the compound was classed as inactive.
On to `O=c1n(Cl)c(=O)n(Cl)c(=O)n1Cl`, for which the call was inactive.
In the case of `O=C1C2CC=CCC2C(=O)N1SC(Cl)(Cl)Cl` (stereo not given), the result was inactive.
Take `COCC(C)N(C(=O)CCl)c1c(C)csc1C` (stereo not given): the outcome was inactive.
With `CCCC(=NOCC)C1=C(O)CC(CC(C)SCC)CC1=O` (stereo not given) the entry was “inactive”; with `CCNC(=O)NC(=O)C(C#N)=NOC`, “inactive”; with `CS(=O)(=O)c1cc(C(F)(F)F)ccc1C(=O)c1cnoc1C1CC1`, “inactive”.
Under `CS(=O)(=O)c1ccc(C(=O)C2C(=O)CCCC2=O)c([N+](=O)[O-])c1` stands “inactive”; under `CCNP(=S)(OC)O/C(C)=C/C(=O)OC(C)C` (stereo not given), “inactive”; under `N#Cc1c(Cl)cccc1Cl`, “inactive”.
As to `CCCCOCN(C(=O)CCl)c1c(CC)cccc1CC`, the compound was classed as inactive.
Turning to `COP(=S)(OC)SCn1nnc2ccccc2c1=O`, the compound was classed as inactive.
With `CC(C)Oc1cccc(NC(=O)c2ccccc2C(F)(F)F)c1` the entry was “inactive”.
With `O=P(O)(O)CCCl` the entry was “inactive”; with `CN=C=S`, “inactive”.
With `O=C(O)c1c(Cl)ccc2cc(Cl)cnc12` the entry was “inactive”; with `CCOc1nc(C(Cl)(Cl)Cl)ns1`, “inactive”; with `CC1(C)CON(Cc2ccccc2Cl)C1=O`, “inactive”.
Turning to `COc1ccc(-c2ccccc2)cc1NNC(=O)OC(C)C`, the result was inactive.
Under `Clc1nc(Cl)nc(Nc2ccccc2Cl)n1` stands “inactive”.
With `CC(C)NC(=O)N1CC(=O)N(c2cc(Cl)cc(Cl)c2)C1=O` the entry was “inactive”; with `C=C(C)CN(CC)c1c([N+](=O)[O-])cc(C(F)(F)F)cc1[N+](=O)[O-]`, “inactive”; with `C=CCOC(=O)C(C)(C)OC(=O)c1cc(-n2c(=O)cc(C(F)(F)F)n(C)c2=O)ccc1Cl`, “inactive”.
With `CC(C)N1C(=O)c2ccccc2NS1(=O)=O` the entry was “inactive”; with `N#CN=C1SCCN1Cc1ccc(Cl)nc1`, “inactive”.
On to `CC(C)C1(C)N=C(c2ncccc2C(=O)O)NC1=O` (stereo not given), for which the result was inactive.
For `COP(=S)(OC)Oc1ccc([N+](=O)[O-])c(C)c1`, the outcome was inactive.
Under `CC(C)(C)C(=O)C(Oc1ccc(Cl)cc1)n1cncn1` (stereo not given) stands “inactive”; under `CSC(=O)c1c(C(F)F)nc(C(F)(F)F)c(C(=O)SC)c1CC(C)C`, “inactive”; under `OC(c1ccc(Cl)cc1)(c1ccc(Cl)cc1)C(Cl)(Cl)Cl`, “inactive”.
With `Nc1c(Cl)c(Cl)nc(C(=O)O)c1Cl` the entry was “inactive”.
With `Nc1c(Cl)c(F)nc(OCC(=O)O)c1Cl` the entry was “inactive”; with `COCc1cnc(C2=NC(C)(C(C)C)C(=O)N2)c(C(=O)O)c1` (stereo not given), “inactive”.
